Measured values taken from PubChem BioAssay.
Calls of active or inactive are those of the source. Unless noted, the rule behind the calls is not given here.

What was measured:
[1] = tested on: Wnt5a (protein binding on small-molecule microarray); experiment: Wnt5a binders on small-molecule microarray, primary screen, biophysical, 635/667 nm fluorescence (AID 1142); settings: 635 nm fluorescence, higher = more signal;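 note: fluorescence read at 667 nm with signal to noise per printed feature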
[2] = cell viability in Huh7 cells, primary screen, cytotoxicity control for HCV replication inhibitor project, CellTiter-Glo luminescence, basal, 48 h (AID 1143); settings: Huh7 HCV replicon, higher = more signal, called active from +8 up or from −8 down;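 note: Huh7 hepatoma cells carrying a hepatitis C replication reporter with no stimulus; test concentration not given here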
[3] = P. aeruginosa biofilm formation inhibitors, primary screen, PAO1 strain, BacTiter-Glo luminescence, LB-PBS (AID 1144); settings: 12 h, higher = more signal
[4] = CREB reporter modulators without forskolin, primary screen, cell-based, PC12, CRE-LacZ reporter, unstimulated (AID 1145); settings: no forskolin, luminescence, 4.5 h, higher = more signal, called active from +8 up or from −8 down
[5] = CREB reporter modulators under forskolin, primary screen, cell-based, PC12, CRE-LacZ reporter, forskolin-stimulated (AID 1146); settings: luminescence, 4.5 h, higher = more signal, called active from +8 up or from −8 down;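 note: PC12 cells with 6xCRE LacZ reporter stimulated by forskolin 10 µM; beta-galactosidase reporter signal reflecting CREB driven transcription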
[6] = molecular target: Streptavidin (Streptomyces avidinii) (UniProt P22629); experiment: streptavidin binders on small-molecule microarray, primary screen, artefact control for SMM compound annotation, biophysical, 635/667 nm fluorescence (AID 1147); settings: streptavidin binding, higher = more signal;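 note: signal reflects streptavidin binding to arrayed compounds as a control protein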
Sequence of Streptavidin (Streptomyces avidinii) (P22629 whole entry, looked up): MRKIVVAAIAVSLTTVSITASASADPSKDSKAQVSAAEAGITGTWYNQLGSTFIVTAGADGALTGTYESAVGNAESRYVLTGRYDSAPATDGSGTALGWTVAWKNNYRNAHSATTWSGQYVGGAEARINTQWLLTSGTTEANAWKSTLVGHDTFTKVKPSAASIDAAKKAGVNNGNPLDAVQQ

[7] = small-molecule binders of probe aInhba, primary screen, biochemical, small-molecule microarray, 635/667 nm fluorescence (AID 1148); settings: higher = more signal;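 note: score merges 667nm spot fluorescence with signal-to-noise for antibody binding to printed compounds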
Torsin-1A (Homo sapiens) [8] = molecular target: Torsin-1A (Homo sapiens) (UniProt O14656); experiment: torsin A binders from cell lysate, primary screen, small-molecule microarray, wild-type, 635/667 nm (AID 1149); settings: COS7 hTOR1A-WT lysate, 635 nm fluorescence, higher = more signal
Sequence of Torsin-1A (Homo sapiens) (O14656 whole entry, looked up): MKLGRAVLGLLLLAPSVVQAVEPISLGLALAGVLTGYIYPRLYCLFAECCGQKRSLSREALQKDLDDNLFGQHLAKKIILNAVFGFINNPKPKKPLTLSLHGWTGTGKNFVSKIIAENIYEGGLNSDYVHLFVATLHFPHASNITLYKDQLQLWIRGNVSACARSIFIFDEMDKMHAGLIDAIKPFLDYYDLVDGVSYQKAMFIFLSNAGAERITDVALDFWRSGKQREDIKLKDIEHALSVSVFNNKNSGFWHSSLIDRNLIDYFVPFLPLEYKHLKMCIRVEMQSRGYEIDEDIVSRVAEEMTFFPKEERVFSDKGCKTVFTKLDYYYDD

Torsin-1A (Homo sapiens) [9] = molecular target: Torsin-1A (Homo sapiens) (UniProt O14656); experiment: small-molecule binders of mutant TOR1A in lysate, primary screen, cell lysate, small-molecule microarray, COS7 lysate, 635/667 nm fluorescence (AID 1150); settings: COS7 hTOR1A mutant lysate, 635 nm fluorescence, higher = more signal;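 note: score pools 667 nm emission and signal to noise measuring lysate protein binding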
[10] = tested on: Sonic hedgehog protein (Shh); experiment: small-molecule binders of Shh protein, primary screen, biochemical, small-molecule microarray, 635/667 nm fluorescence (AID 1151); settings: small-molecule microarray binding, 635 nm fluorescence; higher = more signal;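 note: Shh protein binding to compounds spotted on small-molecule microarray slides; score combines spot fluorescence intensity with signal-to-noise across triplicate slides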

| SMILES | composite z-score [1] | z-score [2] | z-score [3] | z-score [4] | z-score [5] | composite z-score [6] | composite z-score [7] | composite z-score (Torsin-1A (Homo sapiens) [8]) | composite z-score (Torsin-1A (Homo sapiens) [9]) | composite z-score [10] |
| --- | --- | --- | --- | --- | --- | --- | --- | --- | --- | --- |
| Cc1ccc([C@H]2C(C(=O)O)=CCN2S(=O)(=O)c2ccc(C)cc2)cc1 | -0.171 | -0.849 (inactive) | 0.668 (inactive) | -0.48 (inactive) | -0.119 (inactive) | 0.468 | 0.0108 | 0.593 | 0.435 | 0.0688 |
| N#Cc1ccc(C(O)C2C=CC3C(=O)N(c4ccccc4)C(=O)C3N2Nc2ccccc2F)cc1 (stereo not given) | 0.286 | -2.92 (inactive) | -0.826 (inactive) | -0.107 (inactive) | -0.852 (inactive) | 0.0289 | -0.0986 | -0.291 | -0.301 | -0.234 |
| C=CC1c2cc(O)c(OC)cc2CCN1Cc1cccc(OC(F)(F)F)c1 (stereo not given) | -0.415 | -2.49 (inactive) | 0.0435 (inactive) | -0.527 (inactive) | 1.28 (inactive) | 0.577 | -0.152 | -1.1 | 0.88 | 0.12 |
| CN(C)CCCCCCNC(=O)[C@@H]1C[C@@H]2C(=O)N3CCC[C@H]3C(=O)N2[C@@H]1c1ccc(O)cc1 | 0.21 | -0.892 (inactive) | -0.999 (inactive) | 0.561 (inactive) | -0.439 (inactive) | -0.331 | 0.138 | 1.4 | 1.46 | 2.17 |
| CC1CC/C=C\[C@H]2OC34C=CCN(Cn5nnc6ccccc65)C(=O)[C@H]3N(CCCCCO)C(=O)[C@@H]4C2C(=O)O1 (stereo not given in full) | -0.613 | -1.2 (inactive) | -0.989 (inactive) | 0.0524 (inactive) | -0.567 (inactive) | -1.76 | -0.176 | -2.12 | -1.12 | -0.124 |
| C=C[C@H](C)[C@@H](OC(=O)Nc1ccc(SC)cc1)c1ccc(O)c2ccccc12 | 0.64 | -1.08 (inactive) | -0.492 (inactive) | -0.505 (inactive) | 1.69 (inactive) | 1.26 | -0.0375 | 0.163 | 0.165 | 1.76 |
| COCCCNC(=O)[C@@]1(Cc2ccccc2CN=[N+]=[N-])N=C(c2ccc(OCCCO)cc2)O[C@H]1c1ccccc1CN=[N+]=[N-] | 1.08 | -5.48 (inactive) | -1.5 (inactive) | 0.76 (inactive) | -1.68 (inactive) | 0.521 | -0.0195 | 0.0552 | 0.511 | -0.933 |
| CC(C)[Si](C#CCCCC#N)(O[C@H](c1ccccc1)c1cn(Cc2cccc(Cl)c2)nn1)C(C)C | 0.182 | -2.2 (inactive) | -0.603 (inactive) | -0.215 (inactive) | -0.859 (inactive) | -0.0708 | 0.0614 | 1.42 | 0.392 | 1.21 |
| CO[C@H]1O[C@H](CO)[C@@H](OC(=O)Nc2cccc(F)c2)[C@H](OC(=O)Nc2ccccc2)[C@H]1OC(=O)Nc1ccccc1 | 0.701 | -4.58 (inactive) | -0.703 (inactive) | -0.0484 (inactive) | -1.22 (inactive) | -0.0985 | 0.226 | 1.28 | 0.616 | 1.61 |
| O=C(CS)NCCCCCNC(=O)[C@@H]1C[C@@H]2C(=O)NCC(=O)N2[C@@H]1c1ccc(O)cc1 | -0.0716 | -0.454 (inactive) | -0.171 (inactive) | 0.281 (inactive) | 0.208 (inactive) | -0.618 | 0.0275 | 0.507 | 0.0395 | 1.44 |
| NC(=O)NCC#Cc1ccc2c(c1)[C@]1(C(=O)N2)[C@H](C(=O)O)[C@H]2C(=O)O[C@H](c3ccccc3)[C@H](c3ccccc3)N2[C@@H]1c1ccc(O)cc1 | -0.0543 | 0.164 (inactive) | -0.36 (inactive) | 0.892 (inactive) | -0.89 (inactive) | 1.48 | 0.174 | -0.359 | -0.245 | 1.02 |
| CC(CO)N1C(=O)[C@@H]2C3C(=O)OCCC/C=C\[C@H]3OC23C=CCN(CCN2CCOCC2)C(=O)[C@@H]13 (stereo not given in full) | 0.0719 | 0.795 (inactive) | -1.1 (inactive) | -0.476 (inactive) | -0.183 (inactive) | -0.254 | -0.201 | -0.951 | -0.776 | 1.21 |
| COC(=O)[C@@]1(CCC(=O)OC(C)(C)C)N=C(c2ccc(OCCCO)cc2)O[C@H]1c1ccccc1 | 0.762 | -3.61 (inactive) | -0.24 (inactive) | 2.25 (inactive) | -2.12 (inactive) | -0.888 | 0.0319 | -0.831 | -0.275 | 0.443 |
| CCCCC(=C=CC[C@H](O)c1cccc(OCCO)c1)C[C@H](O)c1ccccn1 | 0.11 | -2.42 (inactive) | -0.478 (inactive) | 0.685 (inactive) | -0.738 (inactive) | 0.329 | -0.101 | 0.147 | 0.704 | 0.577 |
| O=C1NC(=O)C2C1C=CC(C(O)C=Cc1ccc([N+](=O)[O-])cc1)N2Nc1ccc(Cl)cc1Cl (stereo not given) | 0.28 | 0.099 (inactive) | -0.402 (inactive) | 0.253 (inactive) | 0.342 (inactive) | 1.14 | 0.317 | 0.339 | 0.417 | -0.08 |
| CCOC(=O)[C@H]1C/C=C/C[C@H](C(=O)OCC)C(=O)O[C@H]2[C@@H](OC)O[C@H](CO)[C@@H](OC(=O)c3ccc(Br)cc3)[C@@H]2OC1=O | 0.168 | -3.02 (inactive) | -0.79 (inactive) | 0.342 (inactive) | -0.0314 (inactive) | -0.0923 | 0.0464 | 0.441 | -0.15 | 0.473 |
| [N-]=[N+]=Nc1ccccc1[C@H]1OC(c2ccc(OCCCO)cc2)=N[C@@]1(CCS(=O)(=O)c1ccccc1)C(=O)NCc1ccccc1 | 0.768 | -2.65 (inactive) | 0.0905 (inactive) | 1.26 (inactive) | -0.504 (inactive) | 1.47 | 0.204 | 0.503 | 0.786 | 0.0239 |
| CC(=CC1CCCCC1)[C@@H](NC(=O)c1cccnc1)c1ccc(-c2ccccc2)cc1 | -0.444 | -2.65 (inactive) | 0.477 (inactive) | 1.34 (inactive) | 1.24 (inactive) | 0.0816 | -0.0986 | -0.77 | -0.278 | -0.683 |
| CC(C)(C)OC(=O)CC[C@]1(C(=O)NCCN2CCOCC2)COC(c2ccc(OCCCO)cc2)=N1 | 0.681 | -0.102 (inactive) | -0.192 (inactive) | 0.157 (inactive) | -0.168 (inactive) | 0.344 | 0.0227 | 0.717 | 1.37 | 0.998 |
| COCCOC(=O)N1C(=O)[C@@]2(c3cc(C#CC4=CCCCC4)ccc31)[C@H](c1ccc(OCCO)cc1)N1[C@H](c3ccccc3)[C@H](c3ccccc3)OC(=O)[C@H]1[C@@H]2C(=O)N1CCc2cc(OC)c(OC)cc2C1 | 0.687 | -0.496 (inactive) | -0.536 (inactive) | -0.258 (inactive) | -0.513 (inactive) | 0.606 | 0.346 | 0.359 | 1.17 | 1.32 |
| COC(=O)C[C@H]1O[C@@H](CCc2ccccc2)[C@@H](C)[C@@H]1[Si](C)(C)c1ccc(OC)cc1 | 0.0073 | -1.76 (inactive) | 0.315 (inactive) | -0.87 (inactive) | -0.687 (inactive) | -0.604 | -0.0963 | -0.247 | -0.23 | -0.243 |
| [N-]=[N+]=Nc1ccccc1C[C@]1(C(=O)N2CCCCC2)COC(c2ccc(OCCCO)cc2)=N1 | 0.427 | -4.35 (inactive) | 1.38 (inactive) | 1.01 (inactive) | -0.57 (inactive) | 1.22 | 0.0108 | 0.552 | 0.742 | -0.385 |
| COc1ccc(NN2C(C(O)c3ccc(N(C)C)cc3)C=CC3C(=O)N(C4CCCCC4)C(=O)C32)cc1 (stereo not given) | 0.66 | -0.759 (inactive) | -0.805 (inactive) | -0.583 (inactive) | -0.249 (inactive) | 1.46 | 0.346 | 0.0944 | 1.11 | 0.0202 |
| C#CCN1[C@H](/C=C/C2CC2)[C@H](Cc2ccccc2)OC(=O)[C@@H]1Cc1ccccc1 | -0.18 | -3.28 (inactive) | 0.854 (inactive) | 1.04 (inactive) | 1.29 (inactive) | -0.929 | -0.0675 | 0.349 | 0.429 | 1.12 |
| COc1ccc([C@H]2C[C@H]3C(Br)=C[C@@]2(CO)C(=O)[C@]32CO2)cc1 | 0.0718 | 0.187 (inactive) | -0.23 (inactive) | 0.309 (inactive) | 1.6 (inactive) | -0.264 | -0.0245 | -0.361 | -0.83 | -0.134 |
| C=C(C)[C@@H]1CC=C(C(O)C2C=CC3C(=O)NC(=O)C3N2Nc2ccc(Cl)cc2Cl)CC1 (stereo not given in full) | 0.287 | -1.64 (inactive) | -0.995 (inactive) | 0.815 (inactive) | -0.113 (inactive) | 1.39 | 0.099 | -0.0124 | 0.455 | 0.393 |
| CCCCC(O)C1C=CC2C(=O)N(C)C(=O)C2N1N1CCCCC1 (stereo not given) | 0.0755 | 1.09 (inactive) | 0.382 (inactive) | 0.0535 (inactive) | 0.47 (inactive) | 0.0223 | 0.196 | 0.0748 | 0.845 | 0.0629 |
| O=C1O[C@@H](c2ccccc2)[C@@H](c2ccccc2)N2[C@@H](c3ccc(OCCO)cc3)[C@]3(C(=O)Nc4ccc(C#CC5=CCCCC5)cc43)[C@@H](C(=O)N3CCCCCCC3)[C@H]12 | 1.18 | -2.05 (inactive) | -0.334 (inactive) | 0.568 (inactive) | 0.509 (inactive) | 2.92 | 1.93 | 1.58 | 2.02 | 1.37 |
| CC#CC(=O)Oc1ccc(Br)cc1C=CC(=O)OCC | -0.0465 | -2.98 (inactive) | 0.0278 (inactive) | 1.81 (inactive) | 32.2 (active) | 0.119 | 0.248 | -0.0177 | -0.329 | 0.247 |
| COc1ccccc1CN1C(=O)c2ccccc2[C@@H](C(=O)NCc2ccccc2)[C@@H]1c1ccc(CO)cc1 | -0.13 | -0.107 (inactive) | 1.29 (inactive) | 0.648 (inactive) | -1.35 (inactive) | -0.515 | -0.176 | 0.408 | 0.48 | 0.496 |
